Assay results as given in PubChem BioAssay (NCATS).
Inconclusive results are not listed. Entries that show only a call come without a potency. Calls of active or inactive are those of the source. The call rests on the fitted dose curve; in most records, active means well fitted cell-killing curve with a large enough effect; inconclusive means small, poorly fitted or top-dose-only effect; inactive means no such curve, though single readings can be large or run the other way.

assay: qHTS of pediatric cancer cell lines to identify multiple opportunities for drug repurposing: Primary screen for NB1643 cells (AID 1347099); conditions: NB1643 neuroblastoma viability, CellTiter-Glo luminescence, 48 h; series mostly up to 46 µM; further: nearly all actives have a fitted effect of over 50% in size
Description: Drug repurposing or repositioning has been offered as a strategy for drug development in oncology programs. This approach has special potential for childhood cancers and other rare or orphan diseases, where the expected return on new drug development has been a disincentive to pharmaceuticals. […] In this project we exploit the poly-pharmacology of drugs to discover new indications via phenotypic screening of a panel of 19 well-characterized cell lines derived from solid tumors seen in children and adolescents. The goal is to identify approved drugs with previously unrecognized anticancer properties that has the potential to reveal new mechanisms and biological processes involved in carcinogenesis or drug resistance. We employed a titration-based paradigm (quantitative high-throughput screening or qHTS), where all compounds were tested at multiple concentrations for their effect on cell viability. Concentration-response curves (CRCs) were derived directly from the primary screen, and both potency and efficacy values were used to identify compounds with robust bioactivity profiles. We screened the NIH Chemical Genomics Center (NCGC) Pharmaceutical Collection (NPC) and Mechanism Interrogation Plate (MIPE) small molecule collections of approved and investigational compounds against these cell lines; and measured metabolically active cells after 48 hours of compound treatment as a proxy for cell viability. […] Assay Submitter: Nathalia J. Martinez, National Center for Advancing Translational Sciences, National Institutes of Health, Rockville, MD, USA; email: natalia.martinez@nih.gov Shen, M et al. Quantitative high-throughput phenotypic screening of pediatric cancer cell lines identifies multiple opportunities for drug repurposing. Oncotarget 2017 Dec 19;9(4):4758-4772. PMID 29435139.
The cells were obtained from University of North Carolina (UNC), Pediatric Preclinical Testing Program (PPT), and Coriell Institute (CI). qHTS cell viability assay: Cells were assayed in growth media at a density of 500-1,000 cells/well. Five microliters of cells were dispensed into 1,536-well, white, solid-bottom, TC-treated plates (Greiner Bio One) using a multidrop dispenser and incubated at 37 degrees C, 5% CO2, under a humidified atmosphere for 5 hours. Twenty-three nanoliters of compounds and controls (neutral control DMSO or positive control bortezomib at final concentration of 2.3 µM) were subsequently transferred by Kalypsys pintool. For primary screens, the MIPE collection was tested at 11-point dilutions (final concentrations range from 0.78 nM to 46 µM) and the NPC collection at 8-point dilutions (final concentrations range from 0.59 nM to 46 µM). Compounds tested in follow-up screens were assayed at 11-point dilutions. Cells were incubated for 48 hours, followed by addition of 3 µL of CellTiter-Glo (Promega). After a 15 min incubation at room temperature, samples were analyzed for luminescence intensity using a ViewLux High-throughput CCD imager equipped with clear filters.
Potency means the concentration at half of the fitted maximal effect.

| Structure (SMILES) | Potency |
| --- | --- |
| CCCCN=C(N)N=C(N)N | inactive |
| COc1cc([C@H]2Oc3cc([C@H]4Oc5cc(O)cc(O)c5C(=O)[C@@H]4O)ccc3O[C@@H]2CO)ccc1O | inactive |
| OCCOCCN1CCN(C2=Nc3ccccc3Sc3ccccc32)CC1 | inactive |
| O=C(O)Cc1csc(-c2ccc(Cl)cc2)n1 | inactive |
| O=C(O)CCC(=O)Nc1ccc(S(=O)(=O)Nc2nccs2)cc1 | inactive |
| Cn1c(=O)c2[nH]c(Br)nc2n(C)c1=O | inactive |
| C[N+]12CCC(CC1)C(OC(=O)C(O)(c1ccccc1)c1ccccc1)C2 (stereo not given) | inactive |
| CCOc1cc(OCC)c(C(=O)CCC(=O)O)cc1OCC | inactive |
| CN(Cc1ccc(C(C)(C)C)cc1)Cc1cccc2ccccc12 | inactive |
| O=C(O)C(Cc1cc(I)c(O)c(I)c1)c1ccccc1 (stereo not given) | inactive |
| CCN1CCN(C(=O)N[C@@H](C(=O)N[C@@H]2C(=O)N3C(C(=O)O)=C(CSc4nnnn4C)CS[C@H]23)c2ccc(O)cc2)C(=O)C1=O | inactive |
| CC(=O)NC(=O)c1ccccc1O | inactive |
| O=C(CN1CCN(Cc2ccc3c(c2)OCO3)CC1)N1c2ccccc2Sc2ccccc21 | inactive |
| CC[N+](C)(CC)CCOC(=O)C(O)(c1ccccc1)C1CCCCC1 (stereo not given) | inactive |
| CC1(C)OC[C@@H]2O[C@@]3(C(=O)O)OC(C)(C)O[C@H]3[C@@H]2O1 | inactive |
| CCNC(=O)NCc1cccc(Cl)c1 | inactive |
| Oc1ccc(Cl)cc1Cc1cc(Cl)ccc1O | 9.44 µM (active) |
| CC(=O)Nc1ccc(S(=O)(=O)Nc2ccc([N+](=O)[O-])cc2)cc1 | inactive |
| CCOC(=O)Nc1ccc2c(c1)N(C(=O)CCN1CCOCC1)c1ccccc1S2 | inactive |
| NS(=O)(=O)c1cc2c(cc1Cl)NC(CC1CCCC1)NS2(=O)=O (stereo not given) | inactive |

| Structure (SMILES) | Potency |
| --- | --- |
| CCCCN1C[C@H](O)[C@@H](O)[C@H](O)[C@H]1CO | inactive |
| C=C1c2cccc(O)c2C(O)=C2C(=O)[C@]3(O)C(O)=C(C(N)=O)C(=O)[C@@H](N(C)C)[C@@H]3[C@@H](O)[C@H]12 | inactive |
| CCCCCCCCCCCCOCCOCCOCCOCCOCCOCCOCCOCCOCCO | inactive |
| CCCN(CCC)S(=O)(=O)c1ccc(C(=O)O)cc1 | inactive |
| CC(=O)NCCCCCC(=O)O | inactive |
| OC(C#CCN1CCCC1)(c1ccccc1)c1ccccc1 | inactive |
| CC(C)(Cc1c[nH]c2ccccc12)NCC(O)COc1ccccc1C#N (stereo not given) | inactive |
| c1ccc(-c2nc[nH]c2-c2ccccc2)cc1 | inactive |
| c1ccc(CC2=NCCN2)cc1 | inactive |
| Cc1ccc(S(=O)(=O)NC(=O)NC2CCCC2)cc1 | inactive |
| O=C(O)P(=O)(O)O | inactive |
| CCCCCCCCCCCCCC(=O)OC(C)C | inactive |
| O=S(c1cc(Cl)cc(Cl)c1O)c1cc(Cl)cc(Cl)c1O | inactive |
| CC(C)(C)NC[C@H](O)COc1nsnc1N1CCOCC1 | inactive |
| FC(F)(F)C(F)(F)C(F)(F)C(F)(F)C(F)(F)C(F)(F)C(F)(F)C(F)(F)Br | inactive |
| CCC(CC)(CC(=O)Nc1cccc(/C=C/c2nc(C3CCC3)cs2)c1)C(=O)O | inactive |
| CCN(CC)CCOC(=O)C(Cc1cccc2ccccc12)CC1CCCO1 (stereo not given) | inactive |
| O=C(Nc1cccc(C2=NCCN2)c1)Nc1cccc(C2=NCCN2)c1 | inactive |
| Cc1c[nH]c2ccccc12 | inactive |
| CN(C)CCOC(=O)C(c1ccccc1)C1(O)CCCC1 (stereo not given) | inactive |
